In PubChem BioAssay (Tox21) one finds Potency data, which are given here for 40 molecules.

“And” between values parts separate entries of the source, which are not always exact repeats. Identical values can stand only once. Results filed as inconclusive are left out. Where a call stands in place of a potency, no number is given. The source made the active and inactive calls. The call rests on the fitted dose curve; in most records, active means well fitted cell-killing curve with a large enough effect in the repeat runs; inconclusive means weak or mixed curves, or effect the other way; inactive means no such curve, though single readings can be large or run the other way.
Potency means the concentration at half of the fitted maximal effect.

The assay is described as follows: qHTS assay to identify small molecule antagonists of the thyroid receptor (TR) signaling pathway - cell viability counter screen (AID 743064). Further: nearly all actives have a fitted effect of over 50% in size. The settings on record: GH3.TRE-Luc viability, CellTiter-Fluor, 24 h; series mostly up to 70.3 µM. An excerpt: National Center for Advancing Translational Sciences [NCATS]
NIH Chemical Genomics Center [NCGC]
U.S. Environmental Protection Agency [EPA]
National Institutes of Environmental Health Sciences [NIEHS]
National Toxicology Program [NTP]
U.S. Food and Drug Administration [FDA]
Thyroid receptor (TR), a nuclear hormone receptor, plays an important role in development, proliferation, differentiation, metabolism, brain function, and cardiovascular system. […] To profile the Tox21 10K compound library in TR signaling, a cell-based GH3-TRE-Luc assay (GH3.TRE-Luc cell line, developed by the laboratory of Dr. Albertinka J. Murk, Wageningen University) was used to measure the inhibition of TR. GH3 (rat pituitary tumor) cells stably expressing a TR activity sensor consisting of two TR response elements and a luciferase reporter gene. The cytotoxicity of the Tox21 compound library against the GH3.TRE-Luc cell line was tested in parallel by measuring the cell viability using CellTiter-Fluor assay (Promega, Madison, WI) in the same wells.
Tox21 Assay Protocol Summary:
GH3.TRE-Luc cells were dispensed at 1500 cells/4 uL/well into 1536-well white solid bottom plates using a Multidrop Combi dispenser (Thermo Fisher Scientific Inc., Waltham, MA). After the assay plates were incubated at 37 C for 4 hours, 23 nL of library compound or DMSO controls was transferred to the assay plates by a pintool station (Kalypsys, San Diego, CA), followed by addition of 1 ul of T3 (1 nM, final concentration in the wells) to stimulate TR transactivation. The assay plates were incubated at 37 C for 23.5 h, and then 1 uL of CellTiter-Fluor reagent (Promega, Madision, WI) of measuring cytotoxicity was added to each well using a Bioraptr Flying Reagent Dispenser (FRD) workstation (Beckman Coulter, Indianapolis, IN, USA). The plates were incubated at 37C and 5% CO2 for additional 30 min, and fluorescence intensity was measured by a ViewLux plate reader (PerkinElmer, Shelton, CT).
(qHTS replaces the single test concentration by a dilution series.)
In the case of `C=CC(=O)OCCOCCOCCOCCOC(=O)C=C`, the Potency was 15.4 µM (active) and 17.1 µM (active). In the case of `O=C(OCCc1ccccc1)c1ccccc1`, the Potency result is “inactive”. The entry for `C=CCOC(=O)CCC1CCCCC1` is “inactive”.

`CCOC(=O)c1cccnc1`: the Potency entry is “inactive”. The entry for `C=CCOc1ccccc1OCC(O)CNC(C)C` (stereo not given) is “inactive”; for `CCCCCCCCO[C@@H]1O[C@H](CO)[C@@H](O)[C@H](O)[C@H]1O` it is “inactive”; for `Cc1ccccc1S(=O)(=O)O` it is “inactive”. `O=C(O)C(S)C(S)C(=O)O` (stereo not given): the Potency was 26.6 µM (active). The entry for `Nc1cccc(S(=O)(=O)c2cccc(N)c2)c1` is “inactive”; for `CO[C@@H]1[C@H](OC(=O)/C=C/C=C/C=C/C=C/C(=O)O)CC[C@]2(CO2)[C@H]1[C@@]1(C)O[C@@H]1CC=C(C)C` it is “inactive”. For the molecule `C[C@H](CCC(=O)O)[C@H]1CC[C@H]2[C@@H]3CC[C@@H]4C[C@H](O)CC[C@]4(C)[C@H]3C[C@H](O)[C@]12C`, the Potency entry was “inactive”. The entry for `CC(C)(O)c1ccc(CNC(=O)c2cccnc2Oc2ccc(F)cc2)cc1` is “inactive”; for `ClCCOCCOCCCl` it is “inactive”. The entry for `CC(C)(COC(=O)c1ccccc1)COC(=O)c1ccccc1` is “inactive”; for `CN1CCN(C(c2ccccc2)c2ccccc2)CC1` it is “inactive”; for `CCCCC(=O)OCC(=O)[C@H]1[C@H](C)C[C@H]2[C@@H]3C[C@H](F)C4=CC(=O)C=C[C@]4(C)[C@@]3(F)[C@@H](O)C[C@@]21C` it is “inactive”. The entry for `CN(C)c1ccc(CCO)cc1` is “inactive”; for `C[Si](C)(CCCN)O[Si](C)(C)CCCN` it is “inactive”; for `CCN(CC)CCOC(=O)C(Cc1cccc2ccccc12)CC1CCCO1` (stereo not given) it is “inactive”. As to `CC(C)CC(=O)C1C(=O)c2ccccc2C1=O`, the Potency entry is “inactive”. The entry for `O=C(O)C1(C(=O)Nc2ccc(Cl)cc2Cl)CC1` is “inactive”; for `c1ccc(C(O[C@H]2CCCN(CCc3ccc4c(c3)OCO4)C2)c2ccccc2)cc1` it is 29.8 µM (active).

For the molecule `C=C1[C@H]2CC[C@@H]3[C@H]2C(C)(C)CCC[C@]13C`, the Potency result is “inactive”.

With `C[C@@H](c1ncncc1F)C(O)(Cn1cncn1)c1ccc(F)cc1F` (stereo not given in full), the Potency result was “inactive”. For `Cc1oc2c(NC(=O)c3c(Cl)cccc3Cl)cccc2c1C(C)(C)O`, the Potency is 24.3 µM (active). Consider `CC1(c2ccccc2)OC(C(=O)O)=CC1=O` (stereo not given), for which the Potency entry is “inactive”. The figure for `COc1ccc(S(=O)(=O)N2C(=O)[C@@](c3ccccc3OC)(N3C[C@H](O)C[C@H]3C(=O)N(C)C)c3cc(Cl)ccc32)c(OC)c1` is 34.4 µM (active); for `COc1cccc(N(C)C(=S)Oc2ccc3c(c2)CCCC3)n1` it is “inactive”. The entry for `CC(=O)[O][Al]` is “inactive”; for `CCOC(=O)Cc1cccc2ccccc12` it is “inactive”.

For the molecule `CCOc1ccc(N=Nc2ccc(/C=C/c3ccc(N=Nc4ccc(OCC)cc4)cc3S(=O)(=O)O)c(S(=O)(=O)O)c2)cc1`, the Potency is 47.8 µM (active). `C[N+](C)(C)CCOC(=O)CCC(=O)OCC[N+](C)(C)C`: the Potency result was “inactive”. The entry for `CC1=CCCC(C)(C)C12CCC(C)O2` (stereo not given) is “inactive”; for `OC[C@H]1O[C@@H](OCCc2ccc(O)cc2)[C@H](O)[C@@H](O)[C@@H]1O` it is “inactive”. The entry for `CC(C)(C)Cl` is “inactive”; for `CCOc1ccc(N)c([N+](=O)[O-])c1` it is “inactive”; for `CC1OC(=O)C(C)OC1=O` (stereo not given) it is “inactive”.

With `CC(=O)NO`, the Potency entry is “inactive”.

In the case of `CC(C)Nc1ccc(NC(C)C)c2c1C(=O)c1ccccc1C2=O`, the Potency entry was “inactive”. Turning to `O=C(O)c1ccc(S(=O)(=O)O)cc1C(=O)O`, the Potency result is “inactive”.
